Assay results: PubChem BioAssay (NCI)
Compounds without any hit were thinned out: in the full panel of roughly 83,000, 20% have a hit.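 Single-dose data. Exposure time 48 hours. Values below 10 considered active.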 A number with no mark means an inactive call. The source made the active and inactive calls.

Tested on: NCI-H226 lung
Assay: NCI-60 one-dose screen, 48 h (100 = growth as untreated, 0 = no growth, -100 = all killed)
Conditions: 10 µM unless noted

Structure (SMILES)	growth
Cc1cc(CSc2ccc(Cl)cc2)ccc1N	82.9%
CC(=O)C(CO)C(=O)Nc1ccccc1 (stereo not given)	96.9%
Cc1nc2ccccc2c(=O)n1-c1cccc(OCc2cn(-c3cccc(O)c3)nn2)c1	105%
CCCCCCCCCCN1CC2CCCCC2C1 (stereo not given)	76%
CCCCN(CCC)CCCCCCCCCCN1CCCc2ccccc21	99.5%
C/C=C(/C)C(=O)OC1C=C(CO)C(=O)C(OC(=O)/C(C)=C\C)C1C(C)C (stereo not given)	-0.591% (active)
O=C1C(Cl)=C(Nc2ccc(Nc3ccccc3)c(NC3=C(Cl)C(=O)c4ccccc4C3=O)c2)C(=O)c2ccccc21	98.8%
CN1CCN(Cc2ccc(NC(=O)c3cncc(C#Cc4c(N)ncc5ccc(F)cc45)c3)cc2C(F)(F)F)CC1	8.85% (active)
COc1cccc(CNC(=O)c2cccc(C3CC(=O)c4c(cc(OC)c(OC)c4OC)O3)c2)c1 (stereo not given)	78.2%
COC(=O)C1CC(=O)N(C(=O)Nc2ccc(Cl)cc2Cl)C1 (stereo not given)	94.6%
O=C(/C=C\c1ccc(NCc2ccc(C(=O)O)cc2)cc1)CCl	111%
CC1(C)NC(=S)NC1=O	99.6%
Cc1ccc(C(=O)Nc2ccc(CN3CCN(C)CC3)c(C(F)(F)F)c2)cc1C#Cc1cncc2ncccc12	5.51% (active)
COc1ccc(-c2nc(N)n(C(=S)Nc3ccccc3)n2)cc1	92.6%
O=C(O)c1ccc(-c2nn(-c3ccc(C(=O)O)cc3)cc2CNc2ccc(Br)cc2)cc1	115%
